# In the supplement of paper PMC6555819:
# What was measured:
# Experiment in all cases: PBM binding z-score (relative to random genomic background probes); higher = stronger binding; sequences stand for … in GC…GCGATTGACAGCGTAGAATGAAGG
# [1] = system: RARb homodimer (NR concentration 270 nM)
# Outline: (§1)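 The probes on custom Agilent 4×180K protein-binding microarrays were double-stranded, with 34-nt variable regions bearing direct-repeat seeds, single-nucleotide variants, half-site ablations and random human genomic background sequences. Incubation lasted 1 h with ligand-free nuclear receptor dimers in PBS pH 7.4, 2% milk, 0.02% Triton X-100, 1 mM DTT, 0.2 mg/mL BSA and 0.4 mg/ml salmon testes DNA. Antibodies against each partner (one per run) detected bound dimers, and fluorescence scans were regression-normalized. Binding z-scores take the random background probes as reference.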
# [2] = system: RARg:RXRa (NR concentration 270 nM, RXRa partner concentration 90 nM)
# Outline: as §1
# [3] = system: RARg homodimer (NR concentration 270 nM)
# Outline: as §1
# [4] = system: RXRa DBDmut IVT, anti-RXR (DBD mutation: RXRa K156A/R161A, NR concentration 90 nM)
# Outline: as §1
# [5] = system: RXRa homodimer (NR concentration 180 nM)
# Outline: as §1
# [6] = system: THRa:RXRa (NR concentration 90 nM, RXRa partner concentration 90 nM)
# Outline: as §1
# [7] = system: THRa homodimer (NR concentration 90 nM)
# Outline: as §1
# [8] = system: VDR homodimer (NR concentration 270 nM)
# Outline: as §1
sequence,measurement,setting,value
ACTCCGAGGACAAAGGTCAGAGCTACGCCAGTGA,PBM binding z-score,[1],4.47
same,PBM binding z-score,[2],6.28
same,PBM binding z-score,[3],5.92
same,PBM binding z-score,[4],1.97
same,PBM binding z-score,[5],6.11
same,PBM binding z-score,[6],4.27
same,PBM binding z-score,[7],2.29
same,PBM binding z-score,[8],1.67
TCAAGTAGGTTAGGGGCATTCAGAATGGCGTCGA,PBM binding z-score,[1],1.23
same,PBM binding z-score,[2],0.789
same,PBM binding z-score,[3],0.56
same,PBM binding z-score,[4],1.29
same,PBM binding z-score,[5],1.08
same,PBM binding z-score,[6],1.45
same,PBM binding z-score,[7],0.575
same,PBM binding z-score,[8],1.48
CCTTACGGGTCACGCCAGGTTATAGCATCGGAGT,PBM binding z-score,[1],3.89
same,PBM binding z-score,[2],5.65
same,PBM binding z-score,[3],5.54
same,PBM binding z-score,[4],1.75
same,PBM binding z-score,[5],6.22
same,PBM binding z-score,[6],5.03
same,PBM binding z-score,[7],0.956
same,PBM binding z-score,[8],0.985
GCGACTGGGGCAAAGCAGGTTTCCATAAGGTTGG,PBM binding z-score,[1],-0.0206
same,PBM binding z-score,[2],-0.174
same,PBM binding z-score,[3],-0.133
same,PBM binding z-score,[4],0.157
same,PBM binding z-score,[5],-0.342
same,PBM binding z-score,[6],1.21
same,PBM binding z-score,[7],-0.028
same,PBM binding z-score,[8],-0.34
TCTTGTAGATCAACAGGAGGTTAAGAAGGATCGA,PBM binding z-score,[1],0.431
same,PBM binding z-score,[2],0.952
same,PBM binding z-score,[3],0.15
same,PBM binding z-score,[4],0.27
same,PBM binding z-score,[5],1.09
same,PBM binding z-score,[6],0.94
same,PBM binding z-score,[7],-0.619
same,PBM binding z-score,[8],-0.0476
CGTCCAAGGTCAATGCTAGGTGAGTGAAAGCATT,PBM binding z-score,[1],3.95
same,PBM binding z-score,[2],5.76
same,PBM binding z-score,[3],6.07
same,PBM binding z-score,[4],3.39
same,PBM binding z-score,[5],4.73
same,PBM binding z-score,[6],3.92
same,PBM binding z-score,[7],2.34
same,PBM binding z-score,[8],2.15
TCATATAGGTAATACTGGTGAAAGTCGGCATCTA,PBM binding z-score,[1],-0.0217
same,PBM binding z-score,[2],0.407
same,PBM binding z-score,[3],0.265
same,PBM binding z-score,[4],1.59
same,PBM binding z-score,[5],0.819
same,PBM binding z-score,[6],0.113
same,PBM binding z-score,[7],-0.05
same,PBM binding z-score,[8],0.596
GCTAGTTGGTCAGTAAAAGGTCACAAACCGGTCG,PBM binding z-score,[1],4.94
same,PBM binding z-score,[2],4.99
same,PBM binding z-score,[3],4.28
same,PBM binding z-score,[4],0.203
same,PBM binding z-score,[5],4.8
same,PBM binding z-score,[6],3.32
same,PBM binding z-score,[7],1.15
same,PBM binding z-score,[8],1.71
CGTCCAAGGTCAGAGAGGTCAGTGAATGCCGAGT,PBM binding z-score,[1],5.19
same,PBM binding z-score,[2],6.25
same,PBM binding z-score,[3],6.97
same,PBM binding z-score,[4],3.52
same,PBM binding z-score,[5],5.73
same,PBM binding z-score,[6],4.19
same,PBM binding z-score,[7],2.86
same,PBM binding z-score,[8],5.68
ACAGACGGGTGAGTGAAGGTAACTCAGCTGGACG,PBM binding z-score,[1],0.0268
same,PBM binding z-score,[2],-0.0676
same,PBM binding z-score,[3],0.0149
same,PBM binding z-score,[4],-0.71
same,PBM binding z-score,[5],0.204
same,PBM binding z-score,[6],1.45
same,PBM binding z-score,[7],-0.184
same,PBM binding z-score,[8],-0.714
CCTCGGAGGAGAGAAGGTCAGAGCTGTCCGCTTT,PBM binding z-score,[1],2.71
same,PBM binding z-score,[2],1.89
same,PBM binding z-score,[3],1.69
same,PBM binding z-score,[4],-0.424
same,PBM binding z-score,[5],1.89
same,PBM binding z-score,[6],1.59
same,PBM binding z-score,[7],-0.246
same,PBM binding z-score,[8],-0.0749
CGTCCAAGGCCAAGGTCAGTGAAAGAGACTCGAA,PBM binding z-score,[1],3.42
same,PBM binding z-score,[2],2.86
same,PBM binding z-score,[3],3.7
same,PBM binding z-score,[4],1.31
same,PBM binding z-score,[5],1.83
same,PBM binding z-score,[6],2.87
same,PBM binding z-score,[7],1.51
same,PBM binding z-score,[8],0.947
ACTATTAGTTAACTTAGGGCAACCGATACGACGC,PBM binding z-score,[1],0.839
same,PBM binding z-score,[2],0.89
same,PBM binding z-score,[3],1
same,PBM binding z-score,[4],0.837
same,PBM binding z-score,[5],0.532
same,PBM binding z-score,[6],1.88
same,PBM binding z-score,[7],0.447
same,PBM binding z-score,[8],0.283
CCTTACGTGTCACTGACAGGTTATAGCATTTGGA,PBM binding z-score,[1],1.37
same,PBM binding z-score,[2],1.71
same,PBM binding z-score,[3],1.21
same,PBM binding z-score,[4],0.934
same,PBM binding z-score,[5],0.941
same,PBM binding z-score,[6],0.816
same,PBM binding z-score,[7],0.847
same,PBM binding z-score,[8],0.842
AATATTAGTTGACTTAGGGCAACCGATACGACGC,PBM binding z-score,[1],0.918
same,PBM binding z-score,[2],0.615
same,PBM binding z-score,[3],0.87
same,PBM binding z-score,[4],0.532
same,PBM binding z-score,[5],0.76
same,PBM binding z-score,[6],1.44
same,PBM binding z-score,[7],0.572
same,PBM binding z-score,[8],0.87
GCTGCTAGGTCACCTGATGGTCAGCTAAAGCTCG,PBM binding z-score,[1],3.33
same,PBM binding z-score,[2],4.88
same,PBM binding z-score,[3],5.27
same,PBM binding z-score,[4],1.18
same,PBM binding z-score,[5],2.64
same,PBM binding z-score,[6],3
same,PBM binding z-score,[7],1.57
same,PBM binding z-score,[8],-0.0693
TCTGCTAGGTCAGTTGGTCAGCTGACGAGCTGCC,PBM binding z-score,[1],2.33
same,PBM binding z-score,[2],2.98
same,PBM binding z-score,[3],4.14
same,PBM binding z-score,[4],0.382
same,PBM binding z-score,[5],0.854
same,PBM binding z-score,[6],1.31
same,PBM binding z-score,[7],-0.308
same,PBM binding z-score,[8],-1.1
GATACAGGGTCAGCTAGAGGCCAGAGTCTGGAAA,PBM binding z-score,[1],3.39
same,PBM binding z-score,[2],6.56
same,PBM binding z-score,[3],5.07
same,PBM binding z-score,[4],1.7
same,PBM binding z-score,[5],4.07
same,PBM binding z-score,[6],2.9
same,PBM binding z-score,[7],0.144
same,PBM binding z-score,[8],0.522
AGAACGAGGGCTCGCTGAGTTGATAGCAGAGTAG,PBM binding z-score,[1],-1.22
same,PBM binding z-score,[2],-0.312
same,PBM binding z-score,[3],-0.258
same,PBM binding z-score,[4],-0.292
same,PBM binding z-score,[5],-0.132
same,PBM binding z-score,[6],-0.509
same,PBM binding z-score,[7],-0.958
same,PBM binding z-score,[8],-0.176
CTACCAATGTGAACAAGGTCGTTGATTACTATTC,PBM binding z-score,[1],1.33
same,PBM binding z-score,[2],0.629
same,PBM binding z-score,[3],0.564
same,PBM binding z-score,[4],1.83
same,PBM binding z-score,[5],1.08
same,PBM binding z-score,[6],2.17
same,PBM binding z-score,[7],1.33
same,PBM binding z-score,[8],2.32
TGACCAAGGTGAAAGGTCGTTGATGCACGCCTTG,PBM binding z-score,[1],2.49
same,PBM binding z-score,[2],4.18
same,PBM binding z-score,[3],2.09
same,PBM binding z-score,[4],0.0698
same,PBM binding z-score,[5],5.72
same,PBM binding z-score,[6],3.35
same,PBM binding z-score,[7],0.487
same,PBM binding z-score,[8],1.31
TCGAGTAGGTTACCAATGTGGCATTCAGCTTTCT,PBM binding z-score,[1],-0.0137
same,PBM binding z-score,[2],0.035
same,PBM binding z-score,[3],0.256
same,PBM binding z-score,[4],0.471
same,PBM binding z-score,[5],0.375
same,PBM binding z-score,[6],0.00485
same,PBM binding z-score,[7],-0.499
same,PBM binding z-score,[8],-0.622
ATCTCAAGGTAACAAGTTCAGTGAAAGAGAGGAC,PBM binding z-score,[1],2.19
same,PBM binding z-score,[2],1.79
same,PBM binding z-score,[3],1.79
same,PBM binding z-score,[4],1.34
same,PBM binding z-score,[5],1.23
same,PBM binding z-score,[6],2.16
same,PBM binding z-score,[7],1.54
same,PBM binding z-score,[8],2.9
TATACAGGGTCAAAGGACAGAGTACGAATGTCGA,PBM binding z-score,[1],3.47
same,PBM binding z-score,[2],5.29
same,PBM binding z-score,[3],5.03
same,PBM binding z-score,[4],3.17
same,PBM binding z-score,[5],6.26
same,PBM binding z-score,[6],3.7
same,PBM binding z-score,[7],1.21
same,PBM binding z-score,[8],2.76
TTACCAAGGTGAGCTGAGGTCGTTTATCCAACTC,PBM binding z-score,[1],1.47
same,PBM binding z-score,[2],1.08
same,PBM binding z-score,[3],0.862
same,PBM binding z-score,[4],0.292
same,PBM binding z-score,[5],1.27
same,PBM binding z-score,[6],4.58
same,PBM binding z-score,[7],2.09
same,PBM binding z-score,[8],2.23
GCTGCTAGATCAGGTTGGTCAGCTAACGGGTACG,PBM binding z-score,[1],-0.151
same,PBM binding z-score,[2],-0.607
same,PBM binding z-score,[3],-0.66
same,PBM binding z-score,[4],-0.411
same,PBM binding z-score,[5],-0.416
same,PBM binding z-score,[6],-0.611
same,PBM binding z-score,[7],-0.864
same,PBM binding z-score,[8],0.19
